Measured values as given in PubChem BioAssay (NCI).
The panel holds about 83,000 compounds, 20% with a hit somewhere; the sample as a whole holds those more often.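 48-hour exposure, single concentration, 96-well plates; percent growth endpoint where 0 means no net growth. Active: below 10.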 A number with no mark means an inactive call. The source made the active and inactive calls.

What was measured:
Assay in all cases: NCI-60 one-dose screen, 48 h (100 = growth as untreated, 0 = no growth, -100 = all killed)
Conditions in all cases: 10 µM unless noted
NCI-H23 lung = test system: NCI-H23 lung
NCI-H226 lung = test system: NCI-H226 lung
NCI-H322M lung = test system: NCI-H322M lung
HOP-62 NSCLC = test system: HOP-62 NSCLC
NCI-H460 lung = test system: NCI-H460 lung
NCI-H522 lung = test system: NCI-H522 lung
786-0 renal = test system: 786-0 renal
COLO 205 colon = test system: COLO 205 colon
DU-145 prostate = test system: DU-145 prostate
K-562 leukemia = test system: K-562 leukemia
MALME-3M melanoma = test system: MALME-3M melanoma
MDA-MB-231 breast = test system: MDA-MB-231 breast
RXF 393 renal = test system: RXF 393 renal
SF-268 CNS = test system: SF-268 CNS
SF-295 CNS = test system: SF-295 CNS
SF-539 CNS = test system: SF-539 CNS
UACC-257 melanoma = test system: UACC-257 melanoma
M14 melanoma = test system: M14 melanoma

Row | Compound | growth (NCI-H23 lung) | growth (NCI-H226 lung) | growth (NCI-H322M lung) | growth (HOP-62 NSCLC) | growth (NCI-H460 lung) | growth (NCI-H522 lung) | growth (786-0 renal) | growth (COLO 205 colon) | growth (DU-145 prostate) | growth (K-562 leukemia) | growth (MALME-3M melanoma) | growth (MDA-MB-231 breast) [%] | growth (RXF 393 renal) | growth (SF-268 CNS) [%] | growth (SF-295 CNS) | growth (SF-539 CNS) | growth (UACC-257 melanoma) | growth (M14 melanoma)
1 | Cc1ccc(C)c2c1SC1=NNC(Oc3ccc(Cl)cc3)=C(C#N)C(=N)N12 | 92.7% | 94.2% | 101% | 103% | 99.9% | 87.9% | 110% | 105% | 112% | 95.1% | 123% | 99.6 | 118% | 113 | 93.7% | 103% | 101% | 107%
2 | OCCN(CCO)c1ccc2ccccc2c1 | 101% | 103% | 93.6% | 90.6% | 107% | 73.4% | 111% | 106% | 103% | 106% | 102% | 108 | 125% | 96.8 | 98.9% | 96.7% | 110% | 90.7%
3 | CCCCCCCCOC(=O)C(C)OC(=O)OCCOCCOC(=O)OC(C)C(=O)OCCCCCCCC (stereo not drawn) | 113% | 102% | 92.4% | 105% | 107% | 114% | 104% | 119% | 104% |  | 89.3% | 107 | 110% | 103 | 93.6% | 109% | 107% | 96.5%
4 | CO[C@H](C(=O)[C@@H](O)[C@@H](C)O)[C@@H]1Cc2cc3cc(O[C@H]4C[C@@H](O[C@H]5C[C@@H](O)[C@H](O)C(C)O5)[C@H](O)C(C)O4)c(C)c(O)c3c(O)c2C(=O)[C@H]1O[C@H]1C[C@@H](O[C@H]2C[C@@H](O[C@H]3C[C@](C)(O)C(=O)C(C)O3)[C@@H](O)C(C)O2)[C@H](O)C(C)O1 (stereo partly drawn) | -7.26% (active) | 1.78% (active) | 7.31% (active) | -2.07% (active) | 4.88% (active) | -31.9% (active) | 4.11% (active) | -52.4% (active) | 9.76% (active) | 9.26% (active) | -26.8% (active) | 10.6 | -54.2% (active) | 16.4 | 6.84% (active) | 0.369% (active) | -27.4% (active) | -27% (active)
5 | CCN(CC)c1ccc(/C=N/NC(=O)C[N+](C)(C)C)cc1 | 99.4% | 98.9% | 115% | 99.2% | 110% | 100% | 101% | 111% | 113% | 54.3% | 92.6% | 119 | 112% | 110 | 109% | 110% | 104% | 110%
6 | Cc1cc(-c2ccc(N=Nc3c(S(=O)(=O)O)cc4cc(S(=O)(=O)O)cc(O)c4c3O)c(C)c2)ccc1N=Nc1c(S(=O)(=O)O)cc2cc(S(=O)(=O)O)cc(O)c2c1O | 101% | 99.3% | 80.7% | 82.7% | 130% | 99.3% | 113% | 92% | 112% | 125% | 100% | 107 | 80.1% | 104 | 94.1% | 101% | 102% | 103%
7 | CC(=O)NC1C(O[C@H]2C[C@H]3[C@@H]4CC=C5C[C@@H](O)CC[C@]5(C)[C@H]4CC[C@]3(C)[C@H]2[C@H](C)C(=O)CCC(C)C)OCC(O)C1O (stereo partly drawn) | 65.9% | 60.6% | 81.3% | 52% | 22.9% | 66.7% | 1.28% (active) | 30.1% | 57.7% | 0.56% (active) | 34.7% | 59.9 | -43.2% (active) | 31 | -53.2% (active) | -26.2% (active) | -15.5% (active) | -22.2% (active)
8 | CCOC(=O)C1=C(C(=O)OCC)N(c2cc(OC)c(OC)c(OC)c2)C(N)=C(C#N)C1c1cc(=O)[nH]c2ccccc12 (stereo not drawn) | 104% | 96.7% | 97.3% | 92.4% | 105% | 90.2% | 101% | 111% | 104% |  | 104% | 87.8 | 99.5% | 91.1 | 94.3% | 87.7% | 101% | 105%
9 | Cc1cc(O)ccc1Sc1ccccc1[N+](=O)[O-] | 86.2% | 97.2% | 110% | 92.2% | 96.4% | 75.9% | 107% | 108% | 96% | 101% | 79.6% | 106 | 106% | 98.4 | 90.1% | 102% | 88.1% | 88.9%
10 | COC(=O)C(Br)(C(=O)OC)C(Br)C(Br)C(Br)c1ccccc1 (stereo not drawn) | 94.1% | 91.8% | 102% | 120% | 100% | -84.5% (active) | 86% | 30.1% | 89.3% | 19.9% | 47.5% | 89 | -20.8% (active) | 101 | 114% | 26.6% | 56.4% | 44.2%
11 | CCN(CC)CC(=O)Nc1c(C)cc(C(=O)NN)cc1C | 94.8% | 99.7% | 89.1% | 88.5% | 105% | 105% | 106% | 95.4% | 96.8% | 94.9% | 73.9% | 103 | 110% | 93.9 | 105% | 100% | 100% | 96.2%
12 | CCOC(=O)C#Cc1c(C(=O)OCC)nnn1[C@@H]1O[C@H](COC(C)=O)[C@@H](OC(C)=O)[C@H]1OC(C)=O | 93.4% | 92.2% | 101% | 109% | 108% | 50% | 102% | 45.6% | 100% | 28.5% | 101% | 107 | 70.2% | 97.8 | 103% | 101% | 64.3% | 92.1%
13 | CCN1C(=O)/C(=C/N2N=C(c3ccc(Cl)cc3)CC2c2ccc(OC)cc2)SC1=S (stereo not drawn) | 98.3% | 93% | 89% | 96% | 99.7% | 70.4% | 76.4% | 99.7% | 108% | 77.8% | 108% | 87.2 | 91.9% | 95.2 | 89.6% | 88% | 89.3% | 92.3%
14 | ClCc1c(Cl)c(Cl)c(Cl)c(CCl)c1Cl | 82.8% | 35% | 94% | -28.8% (active) | 73.8% | -64.6% (active) | 76.3% | -87.4% (active) | 14.8% | -20.8% (active) | -40.3% (active) | 47.8 | -75.9% (active) | 33.5 | 97.5% | 97.6% | 19.9% | 35.5%
15 | COc1cccc(/C=N\Nc2ccc([N+](=O)[O-])cn2)c1O | 38% | 81.5% | 32% | 46.4% | 18% | 12.7% | 64.5% | 134% | 51.6% | 44.1% | 60.9% | 42.4 | 72.8% | 37.1 | 3.86% (active) | 50.6% | 16.2% | 38.8%
